In article PMC7862700, “An all-to-all approach to the identification of sequence-specific readers for epigenetic DNA modifications on cytosine”:

Experiments:
Assay in all cases: DAPPL (digital affinity profiling via proximity ligation, sequencing); 10 mM Tris-HCl pH 7.5, 50 mM NaCl, 1 mM DTT, 4% glycerol, room temperature, 30 min; GST-TFs on glutathione beads, 16-mer random dsDNA library, 0.1% formaldehyde crosslink after washing; high values mean tight binding
Conditions in all cases: protein: recombinant; tags: N-terminal GST; dsDNA, one strand shown
[1] = target: T1, FEV (Homo sapiens, UniProt Q99581 1-238)
T1 sequence: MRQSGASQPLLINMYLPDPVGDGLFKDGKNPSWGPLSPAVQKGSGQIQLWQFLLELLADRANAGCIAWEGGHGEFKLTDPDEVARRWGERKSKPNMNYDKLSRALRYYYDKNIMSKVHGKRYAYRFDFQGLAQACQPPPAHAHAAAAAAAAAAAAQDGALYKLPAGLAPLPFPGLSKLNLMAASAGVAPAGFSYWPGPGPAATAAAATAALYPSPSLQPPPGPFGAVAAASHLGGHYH
In short: (§1)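 Sequencing on an Illumina NextSeq500 followed washing, crosslinking with 0.1% formaldehyde, proximity ligation (BsaI/T4 ligase, 1 h, 37 °C) and PCR amplification of pools that had been incubated for 30 min at room temperature with 200 nmole of a random double-stranded 16-mer DNA library in Tris/NaCl/DTT/glycerol buffer. Each pool held DNA-barcoded human transcription factors, expressed in yeast as GST fusions and captured on glutathione beads, plus a tag-only sample. Binding signal is a hexamer's read frequency for a factor divided by its frequency in the tag-only sample.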

[2] = target: ETV5 (Homo sapiens, UniProt P41161 1-510)
Sequence of ETV5 (P41161 whole entry): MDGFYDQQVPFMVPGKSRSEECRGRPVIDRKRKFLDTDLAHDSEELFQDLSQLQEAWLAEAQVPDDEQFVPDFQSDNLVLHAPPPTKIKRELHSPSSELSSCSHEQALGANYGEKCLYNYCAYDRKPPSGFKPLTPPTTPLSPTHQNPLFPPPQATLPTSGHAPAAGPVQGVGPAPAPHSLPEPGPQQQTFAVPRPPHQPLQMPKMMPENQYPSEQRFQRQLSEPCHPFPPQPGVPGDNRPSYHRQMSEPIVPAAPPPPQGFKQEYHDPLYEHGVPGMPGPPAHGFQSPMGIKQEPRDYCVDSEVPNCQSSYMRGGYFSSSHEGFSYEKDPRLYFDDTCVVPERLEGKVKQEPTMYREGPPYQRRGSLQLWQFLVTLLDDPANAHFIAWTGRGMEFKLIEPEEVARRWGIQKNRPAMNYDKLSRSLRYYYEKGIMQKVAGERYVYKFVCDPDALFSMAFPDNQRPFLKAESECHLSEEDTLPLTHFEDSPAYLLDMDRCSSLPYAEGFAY
In short: as §1

[3] = target: T2, SPIC (Homo sapiens, UniProt Q8N5J4 1-248)
T2 sequence: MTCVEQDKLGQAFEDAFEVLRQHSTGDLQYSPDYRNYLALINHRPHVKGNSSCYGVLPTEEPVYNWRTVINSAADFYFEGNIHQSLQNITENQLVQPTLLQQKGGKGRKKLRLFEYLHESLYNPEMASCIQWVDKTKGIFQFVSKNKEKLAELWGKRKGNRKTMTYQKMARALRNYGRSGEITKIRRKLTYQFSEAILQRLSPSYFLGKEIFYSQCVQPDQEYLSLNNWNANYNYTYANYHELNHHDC
In short: as §1

[4] = target: ELF4 (Homo sapiens, UniProt Q99607 1-663)
Sequence of ELF4 (Q99607 whole entry): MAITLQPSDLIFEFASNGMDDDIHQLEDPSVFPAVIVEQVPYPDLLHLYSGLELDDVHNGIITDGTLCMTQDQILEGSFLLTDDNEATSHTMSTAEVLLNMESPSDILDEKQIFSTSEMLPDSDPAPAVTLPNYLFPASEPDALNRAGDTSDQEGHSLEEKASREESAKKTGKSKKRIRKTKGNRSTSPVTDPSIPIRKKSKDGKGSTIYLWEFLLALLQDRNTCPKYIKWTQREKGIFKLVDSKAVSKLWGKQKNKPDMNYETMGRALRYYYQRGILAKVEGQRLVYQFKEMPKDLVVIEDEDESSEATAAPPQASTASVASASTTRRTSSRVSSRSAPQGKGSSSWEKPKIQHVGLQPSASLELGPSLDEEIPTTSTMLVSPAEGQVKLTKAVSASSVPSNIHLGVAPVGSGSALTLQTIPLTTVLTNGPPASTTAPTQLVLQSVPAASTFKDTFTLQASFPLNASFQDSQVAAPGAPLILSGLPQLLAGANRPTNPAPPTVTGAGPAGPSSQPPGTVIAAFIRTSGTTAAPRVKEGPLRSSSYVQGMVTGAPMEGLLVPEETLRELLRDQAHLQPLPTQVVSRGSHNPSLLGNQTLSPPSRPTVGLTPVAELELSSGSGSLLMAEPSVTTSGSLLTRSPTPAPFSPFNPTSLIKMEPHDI
In short: as §1

[5] = target: T3, ELK4 (Homo sapiens, UniProt P28324-2 1-405)
T3 sequence: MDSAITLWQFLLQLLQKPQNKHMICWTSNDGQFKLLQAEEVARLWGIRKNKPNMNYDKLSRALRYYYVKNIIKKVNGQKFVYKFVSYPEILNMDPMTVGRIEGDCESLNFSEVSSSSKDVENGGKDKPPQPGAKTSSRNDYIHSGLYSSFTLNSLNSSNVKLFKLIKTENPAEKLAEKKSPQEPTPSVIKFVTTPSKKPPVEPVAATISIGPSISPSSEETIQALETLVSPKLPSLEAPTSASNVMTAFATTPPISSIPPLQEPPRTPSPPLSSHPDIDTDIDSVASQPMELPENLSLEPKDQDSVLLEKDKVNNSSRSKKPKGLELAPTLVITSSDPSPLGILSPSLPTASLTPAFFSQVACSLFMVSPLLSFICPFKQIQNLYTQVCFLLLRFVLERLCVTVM
In short: as §1

[6] = target: T4, ELF3 (Homo sapiens, UniProt P78545 1-371)
T4 sequence: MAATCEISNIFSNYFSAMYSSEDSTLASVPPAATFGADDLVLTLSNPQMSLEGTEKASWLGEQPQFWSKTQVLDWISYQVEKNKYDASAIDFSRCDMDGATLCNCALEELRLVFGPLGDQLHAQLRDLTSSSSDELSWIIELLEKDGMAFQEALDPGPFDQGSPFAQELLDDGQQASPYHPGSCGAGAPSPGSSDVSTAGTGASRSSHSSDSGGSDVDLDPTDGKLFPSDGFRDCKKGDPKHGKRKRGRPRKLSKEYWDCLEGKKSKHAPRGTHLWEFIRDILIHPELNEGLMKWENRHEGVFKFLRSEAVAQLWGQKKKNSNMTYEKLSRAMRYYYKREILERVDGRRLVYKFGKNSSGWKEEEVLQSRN
In short: as §1

[7] = target: ETV1 (Homo sapiens, UniProt P50549 1-477)
Sequence of ETV1 (P50549 whole entry): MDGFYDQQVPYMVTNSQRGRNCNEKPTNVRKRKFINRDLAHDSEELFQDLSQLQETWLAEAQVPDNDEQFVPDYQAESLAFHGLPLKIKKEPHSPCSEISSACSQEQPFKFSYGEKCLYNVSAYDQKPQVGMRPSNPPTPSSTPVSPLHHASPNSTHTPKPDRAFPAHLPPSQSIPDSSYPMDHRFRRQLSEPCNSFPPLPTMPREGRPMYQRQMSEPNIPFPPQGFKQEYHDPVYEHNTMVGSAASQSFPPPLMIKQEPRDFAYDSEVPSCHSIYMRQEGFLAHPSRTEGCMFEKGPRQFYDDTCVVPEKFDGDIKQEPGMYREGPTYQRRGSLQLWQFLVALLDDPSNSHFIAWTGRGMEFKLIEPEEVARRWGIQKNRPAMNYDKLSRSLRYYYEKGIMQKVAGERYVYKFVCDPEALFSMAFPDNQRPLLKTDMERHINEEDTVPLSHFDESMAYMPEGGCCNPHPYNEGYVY
In short: as §1

[8] = target: T5, ERF (Homo sapiens, UniProt P50548 1-548)
T5 sequence: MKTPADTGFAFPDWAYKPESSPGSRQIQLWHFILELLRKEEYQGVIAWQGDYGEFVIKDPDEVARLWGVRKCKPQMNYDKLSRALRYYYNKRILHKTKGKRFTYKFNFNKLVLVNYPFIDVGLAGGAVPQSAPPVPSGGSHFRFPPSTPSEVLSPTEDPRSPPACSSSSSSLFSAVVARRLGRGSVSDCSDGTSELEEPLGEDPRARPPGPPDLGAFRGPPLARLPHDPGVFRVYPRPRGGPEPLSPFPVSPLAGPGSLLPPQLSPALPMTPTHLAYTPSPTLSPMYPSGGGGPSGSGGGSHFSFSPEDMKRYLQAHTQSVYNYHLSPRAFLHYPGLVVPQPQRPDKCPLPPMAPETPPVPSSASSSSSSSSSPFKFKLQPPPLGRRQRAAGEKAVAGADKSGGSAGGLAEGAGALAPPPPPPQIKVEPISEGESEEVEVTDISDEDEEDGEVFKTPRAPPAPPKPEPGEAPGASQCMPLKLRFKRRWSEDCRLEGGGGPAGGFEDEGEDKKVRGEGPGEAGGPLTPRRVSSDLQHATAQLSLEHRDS
In short: as §1

[9] = target: T6, ETV3L (Homo sapiens, UniProt Q6ZN32 1-361)
T6 sequence: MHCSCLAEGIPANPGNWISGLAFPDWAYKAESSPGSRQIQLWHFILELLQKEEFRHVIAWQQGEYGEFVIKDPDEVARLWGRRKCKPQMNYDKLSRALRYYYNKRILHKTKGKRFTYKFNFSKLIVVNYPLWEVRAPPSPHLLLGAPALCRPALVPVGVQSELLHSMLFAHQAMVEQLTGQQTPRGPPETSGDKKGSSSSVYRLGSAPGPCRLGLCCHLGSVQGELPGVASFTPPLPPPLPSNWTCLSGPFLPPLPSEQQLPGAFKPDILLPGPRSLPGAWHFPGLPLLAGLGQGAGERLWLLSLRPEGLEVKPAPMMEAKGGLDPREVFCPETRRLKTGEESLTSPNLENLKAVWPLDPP
In short: as §1

[10] = target: T7, ETS2 (Homo sapiens, UniProt P15036 1-469)
T7 sequence: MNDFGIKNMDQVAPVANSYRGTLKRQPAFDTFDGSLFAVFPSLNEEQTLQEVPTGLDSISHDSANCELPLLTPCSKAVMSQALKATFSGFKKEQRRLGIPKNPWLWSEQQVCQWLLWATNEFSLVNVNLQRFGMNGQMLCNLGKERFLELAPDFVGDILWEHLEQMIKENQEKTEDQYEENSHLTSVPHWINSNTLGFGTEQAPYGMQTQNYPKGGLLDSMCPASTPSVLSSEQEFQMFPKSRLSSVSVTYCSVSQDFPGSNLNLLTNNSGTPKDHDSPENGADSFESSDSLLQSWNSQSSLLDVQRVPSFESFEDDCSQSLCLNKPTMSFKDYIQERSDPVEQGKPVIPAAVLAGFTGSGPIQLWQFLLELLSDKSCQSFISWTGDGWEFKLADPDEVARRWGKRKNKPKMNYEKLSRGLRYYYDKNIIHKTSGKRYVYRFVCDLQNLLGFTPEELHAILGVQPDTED
In short: as §1

[11] = target: T8, SPDEF (Homo sapiens, UniProt O95238 1-335)
T8 sequence: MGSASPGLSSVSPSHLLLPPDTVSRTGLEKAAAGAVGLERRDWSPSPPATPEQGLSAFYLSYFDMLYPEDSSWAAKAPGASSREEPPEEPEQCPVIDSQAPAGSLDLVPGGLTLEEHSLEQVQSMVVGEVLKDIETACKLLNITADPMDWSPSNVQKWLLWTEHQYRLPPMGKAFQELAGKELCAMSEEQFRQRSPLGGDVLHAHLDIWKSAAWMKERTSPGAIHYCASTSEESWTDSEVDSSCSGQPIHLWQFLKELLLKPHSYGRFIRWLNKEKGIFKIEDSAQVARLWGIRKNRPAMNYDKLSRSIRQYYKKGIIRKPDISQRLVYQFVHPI
In short: as §1

[12] = target: T9, ETV7 (Homo sapiens, UniProt Q9Y603 1-341)
T9 sequence: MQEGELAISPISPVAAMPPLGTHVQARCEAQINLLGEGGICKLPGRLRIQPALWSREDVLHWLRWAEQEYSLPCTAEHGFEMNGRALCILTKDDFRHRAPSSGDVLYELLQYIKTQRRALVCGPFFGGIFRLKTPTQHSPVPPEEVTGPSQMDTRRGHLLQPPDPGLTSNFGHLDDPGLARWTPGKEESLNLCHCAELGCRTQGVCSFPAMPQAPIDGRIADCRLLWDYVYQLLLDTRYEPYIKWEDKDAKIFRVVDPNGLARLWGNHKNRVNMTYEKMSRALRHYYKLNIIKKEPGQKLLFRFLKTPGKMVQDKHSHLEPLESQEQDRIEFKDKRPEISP
In short: as §1

[13] = target: T10, ELF5 (Homo sapiens, UniProt Q9UKW6-2 1-255)
T10 sequence: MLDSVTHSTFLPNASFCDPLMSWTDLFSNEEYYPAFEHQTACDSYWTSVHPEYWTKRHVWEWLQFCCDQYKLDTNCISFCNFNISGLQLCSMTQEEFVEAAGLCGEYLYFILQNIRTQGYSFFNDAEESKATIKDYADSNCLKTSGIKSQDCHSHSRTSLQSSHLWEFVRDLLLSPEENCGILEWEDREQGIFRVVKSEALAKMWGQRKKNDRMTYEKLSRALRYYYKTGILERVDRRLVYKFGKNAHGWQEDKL
In short: as §1

[14] = target: T11, ETV3 (Homo sapiens, UniProt P41162-2 1-143)
T11 sequence: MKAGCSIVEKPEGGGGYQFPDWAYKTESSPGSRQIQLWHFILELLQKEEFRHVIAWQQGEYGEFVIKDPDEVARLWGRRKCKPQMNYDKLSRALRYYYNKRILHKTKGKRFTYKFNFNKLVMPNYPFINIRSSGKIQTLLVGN
In short: as §1

[15] = target: ETV6 (Homo sapiens, UniProt P41212 1-452)
Sequence of ETV6 (P41212 whole entry): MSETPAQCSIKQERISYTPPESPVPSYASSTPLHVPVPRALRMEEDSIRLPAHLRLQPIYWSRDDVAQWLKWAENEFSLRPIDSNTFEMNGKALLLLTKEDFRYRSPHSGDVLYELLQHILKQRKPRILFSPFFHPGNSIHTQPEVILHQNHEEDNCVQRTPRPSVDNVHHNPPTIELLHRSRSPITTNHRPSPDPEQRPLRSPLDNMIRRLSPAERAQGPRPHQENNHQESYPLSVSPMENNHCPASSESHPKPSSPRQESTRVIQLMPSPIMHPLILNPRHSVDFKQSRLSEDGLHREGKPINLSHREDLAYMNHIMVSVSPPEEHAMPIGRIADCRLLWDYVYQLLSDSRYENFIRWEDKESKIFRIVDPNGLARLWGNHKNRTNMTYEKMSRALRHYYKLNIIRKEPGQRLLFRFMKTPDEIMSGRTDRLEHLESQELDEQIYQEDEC
In short: as §1

[16] = target: T12, ETV2 (Homo sapiens, UniProt O00321 1-342)
T12 sequence: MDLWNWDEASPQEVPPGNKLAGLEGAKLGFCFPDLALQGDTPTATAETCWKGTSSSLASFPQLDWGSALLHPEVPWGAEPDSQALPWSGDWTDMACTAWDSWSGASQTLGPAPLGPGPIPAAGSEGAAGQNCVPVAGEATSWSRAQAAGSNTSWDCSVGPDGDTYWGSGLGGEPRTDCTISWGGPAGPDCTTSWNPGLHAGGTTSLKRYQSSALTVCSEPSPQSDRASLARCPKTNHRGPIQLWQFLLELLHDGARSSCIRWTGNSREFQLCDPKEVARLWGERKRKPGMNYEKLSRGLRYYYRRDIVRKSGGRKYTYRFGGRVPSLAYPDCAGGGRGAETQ
In short: as §1

Sequence	binding signal [1]	binding signal [2]	binding signal [3]	binding signal [4]	binding signal [5]	binding signal [6]	binding signal [7]	binding signal [8]	binding signal [9]	binding signal [10]	binding signal [11]	binding signal [12]	binding signal [13]	binding signal [14]	binding signal [15]	binding signal [16]
GGGCTC	1.15 fold enrichment (6-mer frequency, TF over GST control)	1.18 fold enrichment (6-mer frequency, TF over GST control)	1.19 fold enrichment (6-mer frequency, TF over GST control)	1.26 fold enrichment (6-mer frequency, TF over GST control)	1.09 fold enrichment (6-mer frequency, TF over GST control)	1.19 fold enrichment (6-mer frequency, TF over GST control)	1.29 fold enrichment (6-mer frequency, TF over GST control)	1.28 fold enrichment (6-mer frequency, TF over GST control)	1.32 fold enrichment (6-mer frequency, TF over GST control)	1.14 fold enrichment (6-mer frequency, TF over GST control)	1.09 fold enrichment (6-mer frequency, TF over GST control)	1.18 fold enrichment (6-mer frequency, TF over GST control)	1.12 fold enrichment (6-mer frequency, TF over GST control)	1.22 fold enrichment (6-mer frequency, TF over GST control)	1.19 fold enrichment (6-mer frequency, TF over GST control)	
ACGCAC	1.05 fold enrichment (6-mer frequency, TF over GST control)	1.09 fold enrichment (6-mer frequency, TF over GST control)	1.01 fold enrichment (6-mer frequency, TF over GST control)	1.05 fold enrichment (6-mer frequency, TF over GST control)	1.06 fold enrichment (6-mer frequency, TF over GST control)		1.1 fold enrichment (6-mer frequency, TF over GST control)	1.13 fold enrichment (6-mer frequency, TF over GST control)	1.01 fold enrichment (6-mer frequency, TF over GST control)	1.09 fold enrichment (6-mer frequency, TF over GST control)		1.03 fold enrichment (6-mer frequency, TF over GST control)	1.03 fold enrichment (6-mer frequency, TF over GST control)	1.13 fold enrichment (6-mer frequency, TF over GST control)	1.02 fold enrichment (6-mer frequency, TF over GST control)	1.22 fold enrichment (6-mer frequency, TF over GST control)
TGGCCC	1.09 fold enrichment (6-mer frequency, TF over GST control)	1.12 fold enrichment (6-mer frequency, TF over GST control)	1.18 fold enrichment (6-mer frequency, TF over GST control)	1.14 fold enrichment (6-mer frequency, TF over GST control)	1.19 fold enrichment (6-mer frequency, TF over GST control)		1.15 fold enrichment (6-mer frequency, TF over GST control)		1.07 fold enrichment (6-mer frequency, TF over GST control)	1.12 fold enrichment (6-mer frequency, TF over GST control)	1.03 fold enrichment (6-mer frequency, TF over GST control)	1.01 fold enrichment (6-mer frequency, TF over GST control)	1.02 fold enrichment (6-mer frequency, TF over GST control)	1.03 fold enrichment (6-mer frequency, TF over GST control)	1.06 fold enrichment (6-mer frequency, TF over GST control)	1.18 fold enrichment (6-mer frequency, TF over GST control)
ACCCTG	1.02 fold enrichment (6-mer frequency, TF over GST control)	1.01 fold enrichment (6-mer frequency, TF over GST control)	1.1 fold enrichment (6-mer frequency, TF over GST control)	1.16 fold enrichment (6-mer frequency, TF over GST control)	1.18 fold enrichment (6-mer frequency, TF over GST control)		1.09 fold enrichment (6-mer frequency, TF over GST control)	1.04 fold enrichment (6-mer frequency, TF over GST control)	1.05 fold enrichment (6-mer frequency, TF over GST control)	1.01 fold enrichment (6-mer frequency, TF over GST control)	1.03 fold enrichment (6-mer frequency, TF over GST control)	1.04 fold enrichment (6-mer frequency, TF over GST control)	1.03 fold enrichment (6-mer frequency, TF over GST control)	1.13 fold enrichment (6-mer frequency, TF over GST control)	1.07 fold enrichment (6-mer frequency, TF over GST control)	1.05 fold enrichment (6-mer frequency, TF over GST control)
